This note sets out measurements from ChEMBL document CHEMBL2218924, “A broad activity screen in support of a chemogenomic map for kinase signalling research and drug discovery” (Biochem J, 2013).

The target in test [1] is Protein kinase C alpha type (Homo sapiens) (UniProt P17252). To be noted: at 1 µM.
The target is the same in test [2]. Particulars: at 10 µM.
The target in test [3] is Protein kinase C beta type (Homo sapiens) (UniProt P05771). Particulars: at 1 µM.
Test [4] shares this target. To be noted: at 10 µM.
Test [5] has the same target. Particulars: at 1 µM. The source holds these as a separate data set.
Test [6] shares this target. Particulars: at 10 µM. This is another data set of the same source.
For test [7], the target named is Protein kinase C gamma type (Homo sapiens) (UniProt P05129). Particulars: at 1 µM.
The target is the same in test [8]. To be noted: at 10 µM.
Test [9] addresses Protein kinase C delta type (Homo sapiens) (UniProt Q05655). To be noted: at 1 µM.
Test [10] shares this target. To be noted: at 10 µM.
Test [11] addresses T1, Protein kinase C epsilon type (Homo sapiens) (UniProt Q02156).
T1 sequence (whole entry): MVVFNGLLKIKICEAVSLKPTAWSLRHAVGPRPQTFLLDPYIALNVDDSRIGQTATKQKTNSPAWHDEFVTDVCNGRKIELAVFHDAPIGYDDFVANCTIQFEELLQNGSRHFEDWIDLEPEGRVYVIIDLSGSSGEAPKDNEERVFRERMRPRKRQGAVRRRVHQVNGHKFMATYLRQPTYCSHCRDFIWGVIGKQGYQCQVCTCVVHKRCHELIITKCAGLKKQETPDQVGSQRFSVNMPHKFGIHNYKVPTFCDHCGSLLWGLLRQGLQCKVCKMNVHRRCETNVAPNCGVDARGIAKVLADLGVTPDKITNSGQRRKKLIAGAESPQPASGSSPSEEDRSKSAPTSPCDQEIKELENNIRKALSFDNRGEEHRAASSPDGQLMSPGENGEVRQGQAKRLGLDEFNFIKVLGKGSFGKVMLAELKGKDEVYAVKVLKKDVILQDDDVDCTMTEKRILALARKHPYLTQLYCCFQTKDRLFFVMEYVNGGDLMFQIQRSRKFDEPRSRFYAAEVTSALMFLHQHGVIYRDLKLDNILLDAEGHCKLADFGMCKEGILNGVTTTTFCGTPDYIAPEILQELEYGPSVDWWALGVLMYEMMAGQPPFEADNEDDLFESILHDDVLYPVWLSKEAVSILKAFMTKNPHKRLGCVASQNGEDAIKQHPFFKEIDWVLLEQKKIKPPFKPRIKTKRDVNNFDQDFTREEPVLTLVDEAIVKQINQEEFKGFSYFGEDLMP
To be noted: at 1 µM.

Test [12] deals with T1, Protein kinase C epsilon type (Homo sapiens). To be noted: at 10 µM.

Protein kinase C delta type (Homo sapiens), sequence (Q05655 whole entry, looked up): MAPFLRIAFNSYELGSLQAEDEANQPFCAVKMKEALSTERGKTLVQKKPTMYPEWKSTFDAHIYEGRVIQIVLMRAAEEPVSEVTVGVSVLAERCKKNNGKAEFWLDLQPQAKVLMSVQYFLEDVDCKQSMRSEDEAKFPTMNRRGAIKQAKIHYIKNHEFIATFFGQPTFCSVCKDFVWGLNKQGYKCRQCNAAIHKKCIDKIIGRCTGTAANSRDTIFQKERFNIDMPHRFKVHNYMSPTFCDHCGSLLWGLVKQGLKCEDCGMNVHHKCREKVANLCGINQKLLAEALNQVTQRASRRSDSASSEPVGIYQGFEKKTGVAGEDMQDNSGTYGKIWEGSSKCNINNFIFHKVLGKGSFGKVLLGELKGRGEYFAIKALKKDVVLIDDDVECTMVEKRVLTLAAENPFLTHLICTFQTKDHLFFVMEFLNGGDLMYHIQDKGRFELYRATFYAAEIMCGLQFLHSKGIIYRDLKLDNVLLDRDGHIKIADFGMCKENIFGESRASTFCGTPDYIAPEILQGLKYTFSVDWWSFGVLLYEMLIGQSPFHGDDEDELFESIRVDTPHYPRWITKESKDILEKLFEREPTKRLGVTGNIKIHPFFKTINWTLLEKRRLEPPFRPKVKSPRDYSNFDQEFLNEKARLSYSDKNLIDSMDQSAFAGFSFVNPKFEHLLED
Protein kinase C beta type (Homo sapiens), sequence (P05771 2-671 limits assumed): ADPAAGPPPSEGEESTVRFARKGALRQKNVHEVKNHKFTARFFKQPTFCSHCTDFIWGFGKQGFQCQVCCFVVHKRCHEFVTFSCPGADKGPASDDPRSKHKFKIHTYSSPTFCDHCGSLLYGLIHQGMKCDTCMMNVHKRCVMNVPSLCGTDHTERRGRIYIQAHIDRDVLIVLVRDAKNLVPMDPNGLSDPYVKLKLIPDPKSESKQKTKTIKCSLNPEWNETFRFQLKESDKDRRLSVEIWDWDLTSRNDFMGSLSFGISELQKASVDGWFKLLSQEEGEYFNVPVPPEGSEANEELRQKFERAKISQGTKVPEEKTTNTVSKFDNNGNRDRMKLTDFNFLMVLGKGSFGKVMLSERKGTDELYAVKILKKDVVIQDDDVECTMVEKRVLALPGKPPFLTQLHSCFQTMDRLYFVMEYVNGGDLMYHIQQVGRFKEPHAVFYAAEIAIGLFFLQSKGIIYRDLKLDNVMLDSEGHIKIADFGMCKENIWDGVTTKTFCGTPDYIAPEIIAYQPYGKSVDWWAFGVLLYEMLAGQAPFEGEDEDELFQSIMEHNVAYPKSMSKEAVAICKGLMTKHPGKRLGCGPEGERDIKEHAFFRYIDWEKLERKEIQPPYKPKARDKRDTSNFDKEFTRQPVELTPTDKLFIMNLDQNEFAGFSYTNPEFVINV

As a reminder, the residual activity is the signal under treatment as a percentage of the control signal. As for `Cc1ccc(NC2=CC(=O)c3sc(C)nc3C2=O)cc1`, the residual activity came to 106% in [1]; 105% in test [2]; 98% in test [3]; 88% in test [4]; 112% in test [5]; 101% in test [6]. Further, the residual activity in [7] was 102%; in [8] it was 108%; in test [9] it was 103%; in test [10], 102%; in test [11] it was 87%; in test [12] it was 94%.
`CCOc1cc2ncnc(Nc3cccc(Br)c3)c2cc1OCC`: the residual activity in [1] is 107%; in test [2] it was 97%; in test [3], 87%; in test [4] it was 97%; in [5], 100%; in test [6] it was 103%. In addition, the residual activity is 108% in [7]; 112% in test [8]; 106% in [9]; 104% in test [10]; 84% in test [11]; 100% in [12].
As to `COc1ccc(C(=O)Nc2sc3c(c2C(N)=O)CCCC3)cc1OC`, the residual activity in test [1] stood at 106%; in test [2], 100%; in [3], 109%; in [4] it was 94%; in test [5] it was 111%; in [6], 101%. The residual activity in [7] is 117%; in test [8], 104%; in test [9] it was 101%; in [10], 104%; in test [11], 89%; in test [12], 96%.
As to `CC(=O)O/N=C1\C(=C2\C(=O)Nc3cc(Br)ccc32)Nc2ccccc21`, the residual activity is 105% in test [1]; 101% in test [2]; 122% in [3]; 122% in test [4]; 105% in [5]; 94% in test [6]. In addition, the residual activity came to 97% in [7]; 109% in test [8]; 98% in [9]; 108% in [10]; 107% in [11]; 93% in [12].
Consider `Nc1ccc2ncnc(NCCc3ccc(Oc4ccccc4)cc3)c2c1`, for which the residual activity came to 103% in test [1]; 103% in test [2]; 137% in test [3]; 113% in test [4]; 118% in [5]; 104% in test [6]. Also, the residual activity is 87% in test [7]; 111% in test [8]; 106% in [9]; 111% in [10]; 119% in test [11]; 126% in [12].
As to `Nc1n[nH]c2nnc(-c3c(-c4ccccc4)nn4ccccc34)cc12`, the residual activity in test [1] was determined as 97%; in [2], 91%; in [3], 99%; in test [4], 96%; in test [5], 102%; in test [6] it was 93%. Further, the residual activity in test [7] came to 98%; in test [8], 98%; in test [9] it was 22%; in test [10], 4%; in test [11] it was 101%; in test [12], 41%.
On to `N#C/C(=C(\N)Sc1ccc(N)cc1)c1ccccc1C(F)(F)F`, for which the residual activity amounted to 107% in [1]; 96% in [2]; 114% in test [3]; 104% in [4]; 114% in test [5]; 99% in test [6]. Besides, the residual activity came out at 98% in test [7]; 104% in [8]; 99% in [9]; 104% in test [10]; 100% in test [11]; 106% in test [12].
With `Oc1ccc(-c2nc(-c3ccc(F)cc3)c(-c3ccncc3)[nH]2)cc1`, the residual activity turned out to be 112% in [1]; 92% in [2]; 124% in test [3]; 85% in test [4]; 110% in test [5]; 81% in test [6]. Also, the residual activity in [7] came out at 106%; in [8], 103%; in [9], 98%; in [10], 90%; in test [11] it was 122%; in test [12], 99%.
Turning to `CO[C@H]1C[C@@H]2CC[C@@H](C)[C@@](O)(O2)C(=O)C(=O)N2CCCC[C@H]2C(=O)O[C@H]([C@H](C)C[C@@H]2CC[C@@H](O)[C@H](OC)C2)CC(=O)[C@H](C)/C=C(\C)[C@@H](O)[C@@H](OC)C(=O)[C@H](C)C[C@H](C)/C=C/C=C/C=C/1C`, the residual activity in [1] was determined as 99%; in test [2], 99%; in [3] it was 107%; in test [4], 106%; in test [5] it was 105%; in test [6], 103%. Also, the residual activity in test [7] came to 105%; in test [8], 98%; in [9], 98%; in test [10], 99%; in [11] it was 81%; in test [12] it was 82%.
Take `COc1ccc(S(=O)(=O)N(CCO)c2ccccc2CN(C)C/C=C/c2ccc(Cl)cc2)cc1`: the residual activity in test [1] was 107%; in [2], 94%; in [3], 106%; in test [4], 102%; in test [5], 115%; in test [6], 96%. Also, the residual activity in [7] worked out at 99%; in test [8] it was 104%; in [9], 108%; in [10], 106%; in test [11] it was 106%; in test [12], 93%.
With `COc1cc2ncnc(Nc3ccc(Oc4ccccc4)cc3)c2cc1OC`, the residual activity came to 91% in [1]; 96% in test [2]; 120% in test [3]; 126% in [4]; 104% in test [5]; 104% in [6]. Moreover, the residual activity in test [7] amounted to 105%; in test [8], 97%; in [9] it was 103%; in test [10], 107%; in test [11] it was 85%; in [12], 89%.
Consider `O=C1NC(=O)c2c1c1c3ccccc3[nH]c1c1[nH]c3cc(Br)ccc3c21`, for which the residual activity in [1] was determined as 102%; in [2], 103%; in test [3], 108%; in test [4] it was 95%; in test [5], 104%; in test [6], 95%. The residual activity in test [7] stood at 99%; in test [8] it was 100%; in test [9] it was 97%; in test [10], 102%; in [11], 94%; in [12], 102%.
As for `CN(C)c1ccc(/C=C2\C(=O)Nc3ccccc32)cc1`, the residual activity in test [1] was found to be 103%; in [2] it was 101%; in test [3], 114%; in test [4] it was 112%; in test [5], 94%; in test [6] it was 98%. Also, the residual activity in test [7] came out at 113%; in [8], 102%; in test [9], 88%; in test [10] it was 101%; in [11] it was 120%; in test [12] it was 121%.
Turning to `O=c1cc(-c2cccc3c2Sc2ccccc2S3)oc(N2CCOCC2)c1`, the residual activity is 95% in [1]; 86% in test [2]; 102% in test [3]; 100% in test [4]; 104% in test [5]; 101% in test [6]. Further, the residual activity in test [7] is 99%; in test [8], 95%; in test [9], 100%; in [10], 104%; in [11], 91%; in test [12], 94%.
For the molecule `COc1ccc(OC)c2c(=S)c3ccccc3[nH]c12`, the residual activity in test [1] worked out at 102%; in [2] it was 101%; in [3], 89%; in test [4], 115%; in test [5] it was 106%; in [6] it was 97%. Besides, the residual activity was determined as 96% in test [7]; 91% in test [8]; 103% in test [9]; 98% in [10]; 98% in [11]; 109% in test [12].
